# Compound activity as filed in PubChem.
# Pf growth 96h – inhibits malaria parasite growth, 96 h; P. falciparum luciferase reporter growth, 96 h; Potency, µM (top dose mostly 28.7 µM), inactives show at the highest dose activity change, negative = inhibition, most hits filed as inhibitors; hit rate 6.9% among 320,000; AID 504834; further: potency means the concentration at half of the fitted maximal effect; on the % scale 0 is the no-effect control and ±100 the full control effect
#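 Two-generation exposure (96 h) targets delayed-death phenotype. Reporter parasites carrying integrated firefly luciferase, in red cells at 2% hematocrit and 0.05% parasitemia final, kept at 37 C, 5% CO2; luminescence loss indicates inhibition.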
# Cycloheximide cs – counter-screen hit for Shiga toxin inhibitors, cycloheximide | hit rate 12% among 300,000 | cell reporter, cycloheximide protein synthesis inhibition counterscreen | max response, %; in the data active means max response mostly above about 13%, no sharp cut-off; inactive means mostly below about 14%; further: read at 38.3 µM for the half of the compounds with a filed dose; 0% is about no effect
# NS1 inh – influenza NS1 inhibition; Potency, µM (top dose mostly 46.1 µM), inactives show at the top dose activity, positive = more growth; hit rate 0.4% among 270,000; calls by dose curve; further: potency means the concentration at half of the fitted maximal effect; actives are rising curves; nearly all actives have a fitted effect of over 50% in size
#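 OD600 was taken as the measure of yeast growth restored by compound in an NS1-expressing S. cerevisiae strain. Cells had been washed out of glucose medium and diluted 1:100 into galactose -URA medium, pH 6.0.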
# Pf growth 48h – P. falciparum growth inhibition at 48 hours (one generation) | Potency, µM (highest dose often 28.7 µM), without a hit: at the highest dose activity change, negative = inhibition, actives largely listed as inhibitors | P. falciparum luciferase growth in erythrocytes, 48 h | hit rate 5.9% among 310,000; further: potency means the concentration at half of the fitted maximal effect; on the % scale 0 is the no-effect control and ±100 the full control effect
#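 In quantitative HTS format, infected erythrocytes bearing luciferase-reporter parasites were treated for a single generation at 37 C. Luminescence after adding detection reagent served as the growth measure.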
# Shiga inhibitor – blocks Shiga toxin action in Vero cells | Vero cells, Shiga toxin protein synthesis inhibition reporter | inhibition, % at 38.7 µM | hit rate 9.2% among 290,000; in the data active means inhibition mostly above about 28%, no sharp cut-off; inactive means mostly below about 43%; further: 0% is about no effect
# * = called active by the depositor; i = inactive; ? = inconclusive; . = no result shown. Sampled rows, rich in hits. Any-hit rate of the full collection: about 21%. Unless noted, the call rests on the fitted dose curve; in most records, active means well fitted inhibition curve with a large enough effect; inconclusive means small, poorly fitted or top-dose-only effect, or another doubt; inactive means no such curve, though single readings can be large or run the other way.
SMILES,Pf growth 96h,Cycloheximide cs,NS1 inh,Pf growth 48h,Shiga inhibitor
CCCN1CN=C(Nc2nc3ccccc3o2)NC1,44.4%,32.3*,-1.1%,84.6%,129.5*
CCSCc1nnc(SCC(=O)Nc2ccc(F)cc2)n1CC,11.7µM*,13.2,-2.5%,10.0%,6.3
O=C(Cn1cc(C(=O)c2cccs2)c2ccccc21)NC1CCCCC1,.,-3.2,19.6%,.,-11.2
CCOC(=O)c1nnc2cc(-c3ccccc3)nn2c1C,14.7µM*,28.4*,-58.9%,.,11.3
CC(=O)c1ccc(NC(=O)c2ccc(C)c(Br)c2)cc1,?,59.8*,0.0%,17.8%,73.5*
O=C(/C=C/c1ccco1)Nc1cccc(C(=O)Nc2ccccc2C(=O)O)c1,27.7%,-0.7,11.6%,35.4%,-6.3
Cc1cccc(NC(=S)NNC(=O)c2cccc([N+](=O)[O-])c2)c1,?,19.3*,-3.8%,64.2%,50.4*
COc1cc(/C=C2\CCn3c2nc2cc(C(=O)O)ccc2c3=O)ccc1OC(F)F,-27.3%,-1.8,-0.8%,.,1.4
O=C(CCCNS(=O)(=O)c1cccc2nsnc12)NCc1ccccc1,9.28µM*,-0.8,-6.0%,4.7%,13.3
CCOC(=O)N1CCN(CC(c2ccccc2)c2ccccc2)CC1,?,-2.3,-13.6%,?,.
COc1ccc(NC(=O)Cn2nnc(-c3ccccc3NC(=O)C3CC3)n2)cc1,.,-3.9,-7.8%,-12.3%,-16.7
O=C(O)/C=C/C(=O)NC1CCCCCCCCCCC1,?,-1.1,-3.8%,1.0%,-14.5
Cc1ccc(SCCOCCN2CCc3ccccc3C2)cc1,-29.2%,-1.7,-22.1%,7.3%,-4.8
COc1cccc(N2CCN(C(=O)c3cc4c(s3)-c3ccccc3OC4)CC2)c1,4.15µM*,-1.1,-6.2%,-1.6%,-3.3
CCc1ccc(NC(=O)Cn2cccc2)cc1,?,24.6*,.,36.4%,66.2
COc1cc2c(cc1NC(=O)COC(=O)[C@@H](NC(=O)c1ccccc1)C(C)C)oc1ccccc12,?,13.8,-16.3%,-20.3%,18.8
COC(=O)c1ccc(NC(=O)CC2C(=O)N(c3ccc(C)cc3)C(=O)N2CC(C)C)cc1 (stereo unspecified),?,-2.4,-10.2%,.,-4.7
COc1ccc(N2CC(C(=O)Nc3nnc(SCC(=O)N4CCOCC4)s3)CC2=O)cc1 (stereo unspecified),6.57µM*,-0.6,19.8%,-19.7%,-1.1
COCCN(CCOC)C(=O)c1ccc(SCc2ccc(C)cc2)c([N+](=O)[O-])c1,?,5.5,.,-3.0%,-4.0
CC1CCCCC1NC(=O)Cn1cccc1C(=O)c1ccccc1 (stereo unspecified),-11.0%,15.5*,-7.1%,-1.0%,24.9
CCn1c(SCC(=O)NCc2ccco2)nnc1-c1ccncc1,19.3%,-2.9,.,24.1%,-19.2
Cc1ccc(OCCC(=O)OCC(=O)NC(=O)c2ccccc2)cc1,16.0%,.,.,0.0%,.
COC(=O)c1cc(OC)c(OC)cc1NC(=O)c1c(C)noc1C,.,.,10.2%,.,.
CCOc1cc(/C=N/NC(=O)CSc2nncn2C)ccc1OCc1cccc(C)c1,?,7.4,-18.8%,-24.4%,25.7
COc1ccc(-c2csc(NC(=S)NC(=O)c3cccs3)n2)cc1OC,?,15.0,0.9%,11.7µM*,18.7
SMILES,Pf growth 96h,Cycloheximide cs,NS1 inh,Pf growth 48h,Shiga inhibitor
CCOC(=O)/C(=C\c1cccc(O)c1)c1nc2sc(C)c(C)c2c(=O)[nH]1,?,0.8,7.9%,?,-9.2
CSc1nsc(SCC(=O)Nc2ccc(Cl)c(C(=O)O)c2)n1,19.7%,-1.4,2.6%,17.7%,0.9
Brc1cccc(-c2nc(-c3ccncc3)no2)c1,-7.0%,11.4,-6.0%,.,12.1
Cn1nc(-c2ccccc2)c(CO)c1Oc1ccc(F)cc1,-2.3%,18.0*,.,-9.1%,21.4
Cc1cc(N2CCCCC2)nc(SCC(=O)c2ccccc2)n1,-25.1%,33.7*,-16.4%,43.2%,73.1*
CCn1c(CNC(=O)c2cccs2)nnc1SCC(=O)Nc1cc(Cl)ccc1C,?,2.0,3.0%,?,3.9
Cc1nn(Cc2ccccc2)c(C)c1CCC(=O)O,.,10.7,6.1%,15.8%,34.4
CC(C)(C)OC(=O)NCCCC[C@H](NC(=O)c1nc[nH]c1C(=O)N[C@@H](CCCCNC(=O)OC(C)(C)C)C(=O)OC(C)(C)C)C(=O)OC(C)(C)C,1.65µM*,6.1,-9.1%,2.08µM*,-6.1
O=C1CCCCN1CCC(=O)N1CCCC(N2CCN(c3cccc(Cl)c3)CC2)C1 (stereo unspecified),-13.3%,24.1*,3.7%,56.3%,35.4*
O=C(Cn1ccc2ccccc2c1=O)NCCC(=O)Nc1ccc2c(c1)OCCO2,.,23.0*,10.1%,6.9%,37.9
CCOC(=O)c1cccc(NC(=O)c2cnc3ccccc3n2)c1,43.8%,35.4*,-40.7%,?,57.1
C/C(=N\NC(=S)Nc1ccc(F)cc1)C1CC1,11.7µM*,28.6*,1.5%,?,20.6
CCn1nc(C)cc1C(=O)N1CCCC(N(C)CCc2ccc(OC)c(OC)c2)C1 (stereo unspecified),?,12.0,21.9%,-19.5%,23.5
